Only some compounds are listed: those with a hit (about 2.8% of all), similar ones and a draw of the others.
Shn3 3UTR inh – reduces Shn3 3'UTR luciferase signal in osteoblasts; Clone20 osteoblast Shn3 3'UTR firefly luciferase, 24 h; inhibition, % at 12.5 µM; 0.52% of 360,000 active;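 active = mean inhibition of at least 75% with every replicate also reaching 75%; inconclusive = mean inhibition at least 75% but some replicate below; inactive = mean inhibition below 75%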;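 note: 0% = median of neutral control wells and 100% = pilot-screen positive control compound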
KKLEB tox – reduces viability of KKLEB cystic fibrosis airway cells; KKLEB CF airway cells viability, ATPlite luminescence, overnight; hits give low values; cells stimulated with P. aeruginosa culture filtrate; activity change (cytotoxicity), % at 5 µM; 0.36% of 360,000 active; AID 602141;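 active = corrected activity change at or below -50% at 5 µM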
TRPM1 prom inh – inhibitors of MITF-driven TRPM1 promoter in melanoma cells | SK-MEL-5 TRPM1 promoter luciferase, 24 h | inhibition, % at 12.5 µM | 0.83% of 330,000 active | AID 488899;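 active = mean inhibition across replicates of 60% or more, whatever share of single replicates reaches that level; inconclusive = some that reach 60%, reason not given; inactive = mean inhibition across replicates below 60%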
HIF-2a block – inhibitors of HIF-2a; 786-0 RCC cells HIF-2a reporter, luciferase luminescence, overnight; inhibition, % at 18.8 µM; 0.72% of 360,000 active;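 active = inhibition of the luminescence signal of 40% or more relative to plate controls, in a single-dose primary screen at 18.75 µM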
Peg3 promoter – reduces Peg3 promoter-driven luciferase expression in HeLa; HeLa PEG-Prom luciferase reporter, luminescence, overnight; inhibition, % at 20 µM; 1.7% of 360,000 active; AID 588405;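 active = inhibition of at least 50% at 20 µM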
CF NFkB block – cystic fibrosis NF-kB activation inhibition; inhibition, % at 5 µM; KKLEB NF-kB-GFP reporter, PAF-induced, GFP fluorescence overnight; 0.86% of 360,000 active;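 active = at least 50% inhibition at 5 µM, scaled per plate between neutral and stimulator controls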;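 note: PAF is a Pseudomonas aeruginosa culture filtrate used as stimulus; plate controls were PAF-stimulated DMSO wells for no effect and unstimulated DMSO wells for full effect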
Mdm2 MdmX conf – Mdm2/MdmX (human) interaction inhibition, confirmed; shares compounds with HIF-2a block; SaOS-2 split-luciferase Mdm2/MdmX complementation, luminescence; inhibition, % at 8 µM; 99% of 740 active; AID 504601;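 active = mean inhibition of the luminescence signal across two replicates at or above 26 percent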
Target sequence (O15151 whole entry, looked up): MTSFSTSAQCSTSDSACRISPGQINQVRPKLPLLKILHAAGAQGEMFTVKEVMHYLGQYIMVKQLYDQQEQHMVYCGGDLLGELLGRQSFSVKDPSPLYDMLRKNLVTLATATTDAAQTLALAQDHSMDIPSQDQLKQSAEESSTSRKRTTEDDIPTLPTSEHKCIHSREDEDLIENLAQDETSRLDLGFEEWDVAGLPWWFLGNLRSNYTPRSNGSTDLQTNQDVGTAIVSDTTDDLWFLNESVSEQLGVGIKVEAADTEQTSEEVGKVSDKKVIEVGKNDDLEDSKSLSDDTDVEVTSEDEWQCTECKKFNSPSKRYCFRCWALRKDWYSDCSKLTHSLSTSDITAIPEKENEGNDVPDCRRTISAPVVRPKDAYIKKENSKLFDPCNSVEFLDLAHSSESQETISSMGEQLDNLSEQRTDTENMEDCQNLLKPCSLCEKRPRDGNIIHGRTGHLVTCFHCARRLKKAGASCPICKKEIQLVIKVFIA
Target sequence (Q00987 whole entry, looked up): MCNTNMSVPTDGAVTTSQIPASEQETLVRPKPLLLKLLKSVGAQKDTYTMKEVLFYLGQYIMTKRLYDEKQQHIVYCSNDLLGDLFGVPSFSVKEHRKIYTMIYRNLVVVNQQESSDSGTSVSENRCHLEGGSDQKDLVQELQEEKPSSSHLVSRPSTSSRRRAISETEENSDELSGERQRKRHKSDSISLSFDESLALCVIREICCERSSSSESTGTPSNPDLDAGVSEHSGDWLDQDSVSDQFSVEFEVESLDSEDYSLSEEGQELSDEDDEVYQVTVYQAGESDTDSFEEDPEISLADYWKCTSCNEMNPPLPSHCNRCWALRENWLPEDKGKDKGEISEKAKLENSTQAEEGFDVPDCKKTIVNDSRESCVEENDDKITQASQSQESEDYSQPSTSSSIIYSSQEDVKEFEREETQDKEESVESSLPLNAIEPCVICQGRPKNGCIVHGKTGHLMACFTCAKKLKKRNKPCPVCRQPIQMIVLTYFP
HIF-2a conf – confirmation of HIF-2a inhibitors. shares compounds with HIF-2a block. 786-0 RCC cells, HIF-2a luciferase reporter luminescence, overnight. inhibition, % at 18.8 µM. 56% of 1,800 active. AID 651580;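 active = mean inhibition across four replicates of at least 40 percent at the single tested concentration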
HIF-1a counter – inhibits HIF-1a reporter, a counter-screen for HIF-2a inhibitors; shares compounds with HIF-2a block; MiaPaCa-2 HIF-1a luciferase reporter, desferoxamine, overnight; inhibition, % at 18.8 µM; 72% of 1,800 active; AID 651589;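 active = mean inhibition of the reporter signal across four replicates at the single tested dose of 50% or more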
Numbers without * were called inactive; ? = inconclusive; / = not tested or not shown; ! = not active in a repeat.

SMILES	Shn3 3UTR inh	KKLEB tox	TRPM1 prom inh	HIF-2a block	Peg3 promoter	CF NFkB block	HIF-2a conf	HIF-1a counter	others
O=C(O)c1cc(S(=O)(=O)Nc2ccc3c(c2)OCCO3)c(Cl)cc1Cl	38	-5	13	42*	20	4	54*	71*
Cn1c(/C=C/c2cccc([N+](=O)[O-])c2)c([N+](=O)[O-])c(=O)n(C)c1=O	-15	5	49	45*	32	46	38	57*
Cc1ccc(NC(=O)/C=C/c2ccc([N+](=O)[O-])s2)c(C)c1	94*	-29	109*	79*	89*	-13	-23	100*
CCOC(=O)COc1ccc(S(=O)(=O)Nc2cccc(SC)c2)cc1	6	-3	-3	50*	1	4	18	-1
CC1(c2ccc([N+](=O)[O-])c(CS(=O)(=O)c3ccccc3)c2)OCCO1	1	4	-11	10	12	11	/	/
COc1ccccc1OCCN1CSC(=S)N(C)C1	-28	-18	69*	88*	100*	16	23	103*
O=[N+]([O-])c1ccc(Sc2ccncn2)c([N+](=O)[O-])c1	58	-55*	/	70*	97*	90*	61*	104*
CNC[C@@H](Cc1ccccc1)NC[C@@H](CC1CCCCC1)NCCCc1ccccc1	-2	-96*	98*	85*	99*	85*	0	106*	Mdm2 MdmX conf=103*
O=C(Nc1cc(C(F)(F)F)cc(C(F)(F)F)c1)Nc1cnn(-c2ccc([N+](=O)[O-])cc2)c1C(F)(F)F	60	-69*	70*	57*	96*	77*	7	106*	Mdm2 MdmX conf=103*
CC1(C(=O)NS(=O)(=O)c2ccc(Cl)s2)CCN1C(=O)c1ccccc1CCc1ccccc1 (stereo not given)	-3	-8	/	15	18	-6	/	/
COc1cc2c(OC(C)=O)c3c(c(-c4ccc5c(c4)OCO5)c2cc1OC)C(=O)OC3	81	-35	/	-46	78*	17	/	/	Mdm2 MdmX conf=88*
Cc1ccc(-c2nc3cc(N)ccc3o2)c(C)c1	-4	10	2	-85	-199	-10	/	/
O=C(CCc1ccccc1)OCCN1CCOCC1	-25	10	2	-1	-13	-10	/	/
Cc1ccc(Cn2ncc(Cl)c(Cl)c2=O)cc1	72	15	?	98*	104*	11	0	98*
CCN(CC)S(=O)(=O)c1ccc(NC(=O)C2CCCN(C(=O)c3ccc(Cl)cc3)C2)cc1 (stereo not given)	11	8	-2	22	3	2	/	/
Cc1ccc(-n2c(C)c([N+](=O)[O-])c3ccc(O)c(CN(C)C)c32)cc1	20	-18	-6	8	16	82*	/	/	Mdm2 MdmX conf=92*
CC1C(=O)OC(c2ccc(Br)cc2)C(C)(C)C1=O (stereo not given)	26	3	-3	0	8	6	/	/
C#CCN(C[C@@H]1[C@@H](OC(=O)NCc2ccccc2F)[C@@H](OC(=O)NCc2ccccc2F)Cn2c(=O)ccc(=O)n21)S(=O)(=O)c1ccc(C)cc1	96*	-85*	/	95*	97*	77*	97*	106*
CCOc1ccc(CNCCN2CCCC2)cc1	40	-2	9	14	12	1	/	/
O=C(CNc1ccccc1)N/N=C/c1ccc([N+](=O)[O-])o1	-19	1	56	1	11	-13	/	/
COC(=O)c1ccccc1NC1=C/C(=N\S(=O)(=O)c2cccs2)c2ccccc2C1=O	94*!	-72*	78*	-28	86*	83*	/	/	Mdm2 MdmX conf=96*
NC(Cc1cnc[nH]1)c1csc(Nc2ccc(C(F)(F)F)cn2)n1 (stereo not given)	-11	-13	/	11	7	5	/	/
CCOc1cc(/C=N/NC(N)=O)cc(Br)c1OCC(=O)Nc1ccccc1C	15	-13	-7	40*	42	-10	15	66*
CCOc1ccc(NC(=S)Nc2ccccc2C2(C)CC2)cc1	11	4	0	3	27	15	/	/
COc1ccccc1C(=O)NCCC(=O)NCC1CCCCC1	-8	-10	5	-22	-1	4	/	/
SMILES	Shn3 3UTR inh	KKLEB tox	TRPM1 prom inh	HIF-2a block	Peg3 promoter	CF NFkB block	HIF-2a conf	HIF-1a counter	others
CC1CC2(C)Oc3ccccc3CC2C(C)C1CNCCCN(C)C (stereo not given)	13	-20	97*	84*	107*	23	6	105*	Mdm2 MdmX conf=101*
C=C(CN(C)C)C(=O)c1ccc(C)cc1C	97*	-2	109*	90*	99*	7	96*	74*
Cc1cc2c(OCC(O)CNCc3ccco3)cccc2[nH]1 (stereo not given)	2	0	-2	10	15	4	/	/
CCC1CCCCN1CCCNC(=O)C1CCN(Cc2nc(-c3ccc(Cl)cc3)oc2C)CC1 (stereo not given)	-12	-17	100*	16	80*	8	/	/	Mdm2 MdmX conf=102*
O=C1NC[C@@H](CCCCN2C[C@H](Cc3ccc(O)cc3)N(CCc3ccccc3)C(=O)C2=O)N(Cc2ccccc2)C1=O	/	/	/	2	/	/	/	/
CC1(C(=O)NS(=O)(=O)c2cccs2)CCN1C(=O)C1(c2ccc(Cl)cc2)CCC1 (stereo not given)	2	-7	/	16	8	-14	/	/
Cc1ccc(C(=O)Nc2nc(-c3ccccn3)cs2)o1	34	1	5	-78	-12	11	/	/
CC1(C)CC(=O)C(C=Nc2ccc(O)c(N=CC3=C(O)CC(C)(C)CC3=O)c2)=C(O)C1	26	-15	15	-18	0	24	/	/
CN1c2ccccc2C(C)(C)C12C=Nc1c(ccc3ccccc13)O2 (stereo not given)	-29	5	11	-157	-112	7	/	/
Cc1cc2c(cc1S(=O)(=O)CCC(=O)NCCc1ccccc1)OCC(=O)N2	3	4	6	8	-3	11	/	/
COc1ccc(C2=NN(C(=O)COC(=O)c3ccc(S(C)(=O)=O)c([N+](=O)[O-])c3)C(c3ccco3)C2)cc1 (stereo not given)	66	-80*	81*	61*	94*	84*	7	103*	Mdm2 MdmX conf=103*
CCNC(=O)C1(C)CCCN(C(=O)c2sccc2C)C1 (stereo not given)	-7	6	/	0	-3	-32	/	/
COc1cc(OC)cc(N(C(=O)CNC(=O)c2cccs2)C(C(=O)NCC2CCCO2)c2ccccc2)c1 (stereo not given)	-12	3	7	19	9	-15	/	/

High-throughput results deposited in PubChem by several laboratories.
